Screening results as filed in PubChem.
Rows were chosen to be rich in hits. Some 32% of all compounds tested hit in one or more screens of this group.
CYP2C19 inh: inhibitors of human CYP2C19; CYP2C19 Supersomes, luciferin-H EGE luminescence, 30 min; 96,000 compounds, 21% hits; inhibition, % at 5 µM; P33261;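 active = CYP2C19 inhibition above a set limit at 5 µM in the primary screen, cut at about 50% in these data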
CYP2C9 act: CYP2C9 (human) activation; P11712; AID 1024; activation factor at 5 µM; 96,000 compounds, 1.4% hits; recombinant CYP2C9, luciferin-H conversion, luminescence; active compounds read high; factor 1 = untreated enzyme, 0 = blocked;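 active = activation factor of 2 or more for CYP2C9 at a 5 µM dose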
Target sequence (P11712 whole entry, looked up): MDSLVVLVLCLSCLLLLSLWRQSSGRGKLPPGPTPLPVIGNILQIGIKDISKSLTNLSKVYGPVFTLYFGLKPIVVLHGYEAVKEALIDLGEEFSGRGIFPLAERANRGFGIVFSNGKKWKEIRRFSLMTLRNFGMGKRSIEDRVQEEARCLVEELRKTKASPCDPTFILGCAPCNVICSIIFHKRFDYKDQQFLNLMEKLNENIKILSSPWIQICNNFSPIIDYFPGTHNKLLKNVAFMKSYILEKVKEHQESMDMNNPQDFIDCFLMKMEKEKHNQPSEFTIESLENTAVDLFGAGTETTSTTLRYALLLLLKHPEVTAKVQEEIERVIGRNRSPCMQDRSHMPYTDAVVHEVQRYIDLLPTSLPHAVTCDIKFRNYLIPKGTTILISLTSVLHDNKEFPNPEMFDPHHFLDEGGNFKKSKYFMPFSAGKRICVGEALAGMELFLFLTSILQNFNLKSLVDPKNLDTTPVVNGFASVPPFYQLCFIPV
PostGolgi ctrl: inhibits growth of the yeast control strain. efflux-deficient yeast background strain, growth absorbance A615, 16 h. inhibition, % at 10 µM. 98,000 compounds, 5% hits. AID 738
CYP2C9 inh: human CYP2C9 inhibition. 96,000 compounds, 20% hits. inhibition, % at 5 µM. P11712. CYP2C9 Supersomes, luciferin-H conversion, luminescence;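 active = blocking of liver enzyme CYP2C9 beyond about 50% at 5 µM, limit read from the data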
CYP2C19 act: activators of human cytochrome P450 2C19 | 96,000 tested, under 10 active | activation factor at 5 µM | recombinant CYP2C19, luciferin-H EGE luminescence; active compounds read high; 0 = fully inhibited enzyme, 1 = untreated enzyme | AID 1025 | P33261;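 active = activation factor of at least 2 at 5 µM in the primary screen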
PostGolgi yeast: growth inhibition of a yeast mutant, post-Golgi transport screen; post-Golgi transport phenotypic cell assay; inhibition, % at 10 µM; 98,000 compounds, 0.9% hits;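 note: yeast cells grown in 1536-well plates; yeast grown about 18 h at 30C before absorbance read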
Each line names hits and unclear results; the compound was inactive in the other large screens. Cut-off read from the data, not from the text of the source, unless noted: active = inhibition above about 30%; inactive = the rest.

CCCn1c(SCC(=O)Nc2nonc2C)nnc1-c1ccoc1C	CYP2C19 inh 54
CCOC(=O)CC12CN3CN(C1)CC(CC(=O)OCC)(C3)C2=O	none
COc1ccc(-n2nc(C(=O)NCC(=O)NCc3ccco3)c3ccccc3c2=O)cc1Cl	none
Cc1cc(C)n(CC(=O)N2c3ccccc3Sc3ccccc32)n1	CYP2C19 inh 66.9
CCOc1cccc(C(=O)Nc2ccccc2N2CCN(C(=O)C(C)C)CC2)c1	CYP2C19 inh 76.9, CYP2C9 inh 94.1
CCOC(=O)CSC1=C(C#N)C(=O)NC(c2ccc(OC)cc2)S1 (centres undefined)	CYP2C9 inh 93.8
CCOc1ccc(-c2cc(CCCC(=O)NCc3cccnc3)no2)cc1	none
O=C(CCN1CCN(CC(=O)Nc2ccccc2Cl)CC1)Nc1ccccc1F	CYP2C19 inh 77
CCOC(=O)c1oc2ccccc2c1NC(=O)c1ccccc1OC	PostGolgi ctrl 69.8
CC1=C(C(=O)Nc2cccnc2)C(c2ccc(C(C)C)cc2)n2ncnc2N1 (centres undefined)	none (no result: CYP2C19 inh, CYP2C9 act, CYP2C9 inh, CYP2C19 act)
CCOC(=O)C1CCN(CC(O)COc2ccc(C(=O)CC)cc2)CC1 (centres undefined)	none
NC(=O)NC(=O)COC(=O)c1ccccc1Oc1ccccc1	none
CC(C)CCOP(=O)(c1ccc(N(C)C)cc1)C(O)c1ccccn1 (centres undefined)	CYP2C19 inh 80.3
CCOC(=O)c1ccc(Nc2cc(C)nc3ncnn23)cc1	none
Cc1occc1-c1nnc(SCC(=O)Nc2nccs2)n1CCc1ccccc1	none
CCOC(=O)C1CCN(Cc2coc3c(Cl)cc(Cl)cc3c2=O)CC1	none
C=CCn1c(=O)c(C(=O)NCCNCC)c(O)c2ccccc21	none
O=C(Cc1ccccc1)NCCCc1ccccc1	CYP2C19 inh 68
O=C(N=NC(=O)c1ccc2c(O)n(C3CCCCC3)c(O)c2c1)c1cccnc1	none
O=C(CCn1c(=O)oc2ccccc21)Nc1ccccc1	CYP2C19 inh 61
Cn1ccnc1SCC(=O)N(C1CCCCC1)C1CCCCC1	none
Cc1ccc(NC(=O)CSc2nc(NS(=O)(=O)c3ccccc3)cc(=O)[nH]2)cc1	CYP2C9 inh 61
COc1cc(C(=O)NCCC(=O)NCCN2CCOCC2)cc(OC)c1OC	none
Cc1snc(S(=O)(=O)/C(C#N)=N/Nc2cccc(C(F)(F)F)c2)c1C#N	CYP2C9 inh 99.3
O=C(COc1ccccc1)N1CCN(S(=O)(=O)c2cccs2)CC1	CYP2C19 inh 64.2
CCCC(=O)Nc1c(-c2cccs2)c(=O)c2ccccc2n1C	none
Cc1cc2ccc(C)c(C)c2nc1SCC#N	none
S=c1[nH]nc(-c2ccccc2)n1C1C=CCCC1 (centres undefined)	CYP2C19 inh 68.2
CCOC(=O)Cn1c(=N)n(Cc2ccccc2F)c2ccccc21	none
O=C1CC(c2ccccc2)=Nc2ccccc2N1	none
O=C(CSc1ncn[nH]1)NC1CC2CCC1C2 (centres undefined)	CYP2C19 inh 53
CC1(C)CC(=O)C(C=NCCO)=C(O)C1	none
O=C(CN(CCc1ccccc1)C(=O)CNS(=O)(=O)c1ccc(F)cc1)NCC1CCCO1 (centres undefined)	none
COC(=O)c1ccc(C(=O)OC)c(NC(=O)CSCc2ccccc2Br)c1	none
O=C(Cc1ccc(Cl)cc1Cl)OCC(=O)c1ccc[nH]1	none
O=C(CSc1nc2ccccc2c(=O)n1Cc1ccco1)c1ccccc1	PostGolgi ctrl 31, CYP2C9 inh 72
CC(=O)Nc1ccccc1-c1nc2ccc(C(=O)N3CCN(c4ccccc4)CC3)cc2[nH]c1=O	none
COC(=O)CSc1nc(-c2cccs2)ccc1C#N	none
Cc1cc(Cl)c(S(=O)(=O)NC(C(=O)O)C(C)C)cc1OCC(=O)NC1CCCCC1 (centres undefined)	none
Cc1cc(NCCCN2CCOCC2)n2ncc(-c3ccc(Cl)cc3)c2n1	PostGolgi ctrl 31, PostGolgi yeast 85
COc1ccc(OC)c(-n2c(-c3cnccn3)n[nH]c2=S)c1	none
O=C(COC(=O)C1CC2C=CC1C2)Nc1ccc2c(c1)OC(F)(F)O2 (centres undefined)	none (no result: CYP2C19 inh, CYP2C9 act, CYP2C9 inh, CYP2C19 act)
CC(=O)Oc1c(S(=O)(=O)c2ccccc2)c(C)nn1C(C)(C)C	CYP2C19 inh 86
O=C(Cc1ccccc1)Nc1ccc(N2CCN(Cc3ccccc3F)CC2)cc1	none
Cc1onc(-c2ccccc2Cl)c1C(=O)N1CCN(C/C=C/c2ccccc2)CC1	none
CCOC(=O)c1cccc(NC(=O)Cn2cnc3c2c(=O)n(C)c(=O)n3C)c1	CYP2C9 inh 72
CC(=O)Nc1ccc(NS(=O)(=O)c2cccc3ccccc23)cc1	CYP2C19 inh 89
C=CCNC(=O)CC(=O)N/N=C/c1ccccc1F	CYP2C9 inh 89
CCOc1ccc(OCC)c(NC(=O)CN(c2ccc(C)cc2)S(=O)(=O)c2c(C)noc2C)c1	CYP2C9 inh 92
COCc1nc2ccccc2n1CCCOc1ccccc1	CYP2C19 inh 97.3, CYP2C9 inh 77.7
COc1cccc(N2CCN(C(=O)NC3CCCCC3)CC2)c1	CYP2C9 inh 56
Cc1ccsc1C(=O)Nc1ccccc1N1CCOCC1	none
Cc1ccc(CN=C2Nc3ccccc3CS2)cc1	CYP2C19 inh 71
CCc1nc2sc3c(c2c(=O)o1)CCCC3	none
O=C(CSCc1ccccc1)Nc1ccc2c(c1)OCO2	none (no result: CYP2C19 inh, CYP2C9 act, CYP2C9 inh, CYP2C19 act)
FC(F)(F)c1cnc(Sc2nc3nccc(-c4ccc(Cl)cc4)n3n2)c(Cl)c1	PostGolgi ctrl 39.2
COC(=O)C1CCN(C(=O)c2c(-c3ccccc3Cl)noc2C)CC1	CYP2C19 inh 54
CCOC(=O)CSC1=Nc2ccccc2C2=NC(CC(=O)NCc3ccc4c(c3)OCO4)C(=O)N12 (centres undefined)	none
CCn1ccc(C(=O)Nc2ccc(Cl)cn2)n1	CYP2C19 inh 67
CCOC(=O)c1ccc2c(c1)nc(SCC(=O)c1cc3ccccc3o1)n2CC	CYP2C9 inh 78
CCOC(=O)CSc1nnc(-c2nnc(SCC(=O)OCC)n2CC)n1CC	none
Cc1ccc2c(c1)N(C(=O)NC1CCCCC1)C(C)(C)CC2C (centres undefined)	CYP2C19 inh 71.6
Cn1c(SCc2ccc(F)cc2)nnc1-c1ccccn1	CYP2C19 inh 88
CCN(CC)S(=O)(=O)c1ccc(NC2c3ccccc3C(=O)N2CCN2CCOCC2)cc1 (centres undefined)	none (no result: PostGolgi ctrl)
CC(C)NC(=O)CCCc1ccccc1	none
